Laboratory results as given in PubChem BioAssay (Tox21).
The source made the active and inactive calls. Where a call stands in place of a potency, no number is given. Unless noted, calls follow the shape of the dose curve; as a rule, active = well fitted curve in the direction sought with a large enough effect in the repeat runs; inconclusive = weak or mixed curves; inactive = no such curve, though single readings can be large; an effect the other way counts as inactive or inconclusive.

Experiments:
[1] = qHTS assay to identify small molecule antagonists of the thyroid receptor (TR) signaling pathway - cell viability counter screen (AID 743064); also: nearly all actives have a fitted effect of over 50% in size; also: potency is read from the fitted curve at half-maximal effect
Summary of the method: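 Counter screen for cytotoxicity: compound plus T3 (1 nM final) on GH3.TRE-Luc cells, 23.5 h at 37 °C, then fluorescence viability readout with CellTiter-Fluor.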

[2] = test system: thyroid hormone receptor (rat, GH3 cells); assay: qHTS assay to identify small molecule agonists of the thyroid receptor (TR) signaling pathway (AID 743066; calls by dose curve)
[3] = molecular target: Estrogen receptor (Homo sapiens) (UniProt P03372); assay: qHTS assay to identify small molecule antagonists of the estrogen receptor alpha (ER-alpha) signaling pathway (AID 743069; active = well fitted curve in the direction sought with a large enough effect in the signal ratio in the repeat runs, not every such curve was filed as active; inconclusive = weak or mixed curves, or effect the other way; inactive = no such curve, though single readings can be large or run the other way; the % refers to the signal ratio; also: potency is read from the fitted curve at half-maximal effect)
Summary of the method: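 Beta-lactamase FRET fluorescence is read after 2 hr at room temperature with LiveBLAzer B/G substrate. Before that, ER-alpha-bla HEK293 cells sit 4 hr after plating, then receive compound plus 17beta-estradiol and incubate 18 hr at 37C.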

[4] = qHTS assay to identify small molecule antagonists of the estrogen receptor alpha (ER-alpha) signaling pathway - cell viability counter screen (AID 743074; calls by dose curve;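 also: HEK293 cells carrying ER-alpha-UAS-bla reporter stimulated with 17beta-estradiol; nearly all actives have a fitted effect of over 45% in size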; also: potency is read from the fitted curve at half-maximal effect)
[5] = molecular target: Estrogen receptor (Homo sapiens) (UniProt P03372); assay: qHTS assay to identify small molecule agonists of the estrogen receptor alpha (ER-alpha) signaling pathway (AID 743075; calls by dose curve;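 also: HEK293 GripTite cells with ER-alpha and UAS-driven beta-lactamase reporter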; also: potency is read from the fitted curve at half-maximal effect)
[6] = molecular target: Estrogen receptor (Homo sapiens) (UniProt P03372); assay: qHTS assay to identify small molecule agonists of the estrogen receptor alpha (ER-alpha) signaling pathway using the BG1 cell line (AID 743079); details: BG1Luc4E2 cells, ERE-luciferase agonist, 22 h; activation: at 70.3 µM (top of the series); also: nearly all actives have a fitted effect of over 20% in size; also: potency is read from the fitted curve at half-maximal effect
[7] = qHTS assay to identify small molecule antagonists of the estrogen receptor alpha (ER-alpha) signaling pathway using the BG1 cell line (AID 743080; calls by dose curve;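 also: BG1 cells stimulated with 17beta-estradiol alongside compound; nearly all actives have a fitted effect of over 25% in size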; also: potency is read from the fitted curve at half-maximal effect)
Summary of the method: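 Luminescence from a 4×ERE-luciferase reporter in BG1-Luc-4E2 cells served as read-out. Cells, pre-cultured 5 days in stripped-serum phenol-red-free medium, were exposed to compound with 17beta-estradiol co-stimulation for 21.5 h at 37 C.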

[8] = qHTS assay to identify small molecule antagonists of the estrogen receptor alpha (ER-alpha) signaling pathway using the BG1 cell line - cell viability counter screen (AID 743081);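 also: compound given together with 17beta-estradiol as the ER stimulus; nearly all actives have a fitted effect of over 45% in size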; also: potency is read from the fitted curve at half-maximal effect
[9] = molecular target: Aromatase (Homo sapiens) (UniProt P11511); assay: qHTS assay to identify aromatase inhibitors (AID 743083); also: nearly all actives have a fitted effect of over 55% in size; also: potency is read from the fitted curve at half-maximal effect
[10] = qHTS assay to identify aromatase inhibitors - cell viability counter screen (AID 743084);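 also: cells stimulated with testosterone during compound exposure; nearly all actives have a fitted effect of over 55% in size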
[11] = molecular target: Aryl hydrocarbon receptor (Homo sapiens) (UniProt P35869); assay: qHTS assay to identify small molecule that activate the aryl hydrocarbon receptor (AhR) signaling pathway (AID 743085); also: nearly all actives have a fitted effect of over 15% in size; also: potency is read from the fitted curve at half-maximal effect;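 as to activation: HG2L7.5c1 human HepG2 liver cells with stably integrated DRE-driven firefly reporter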
Summary of the method: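 Measured in HG2L7.5c1 cells: CellTiter-Fluor signal (30 min incubation, 37C) for viability, then luciferase luminescence (30 min, room temperature). Compound contact time was 24 h at 37C, following a 5 h pre-incubation.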

[12] = qHTS assay to identify small molecule that activate the aryl hydrocarbon receptor (AhR) signaling pathway - cell viability counter screen (AID 743086); also: nearly all actives have a fitted effect of over 45% in size; also: potency is read from the fitted curve at half-maximal effect
Summary of the method: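 HepG2-AhR-luc (HG2L7.5c1) cells, 4000/well, treated 24 h at 37 C with compound; viability measured as CellTiter-Fluor fluorescence after 30 min in the same wells as the luciferase read.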

[13] = molecular target: Peroxisome proliferator-activated receptor gamma (Homo sapiens) (UniProt P37231); assay: qHTS assay to identify small molecule agonists of the peroxisome proliferator-activated receptor gamma (PPARg) signaling pathway (AID 743094; active = well fitted activation curve with a large enough effect in the signal ratio in the repeat runs, not every such curve was filed as active; inconclusive = weak or mixed curves, or effect the other way; inactive = no such curve, though single readings can be large or run the other way; the % refers to the signal ratio; also: potency is read from the fitted curve at half-maximal effect)
Summary of the method: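 Cell-based bla reporter, HEK293H background, PPARg-driven UAS. Pre-incubation 5 h, 37C, 5% CO2. Compound 17 h, 37C. Substrate 1 h RT; fluorescence.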

[14] = qHTS assay to identify small molecule antagonists of the peroxisome proliferator-activated receptor gamma (PPARg) signaling pathway - cell viability counter screen (AID 743194); also: nearly all actives have a fitted effect of over 55% in size
Summary of the method: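 Cytotoxicity counter screen in PPARg-bla HEK293H cells, same wells as reporter assay. Compounds plus 50 nM rosiglitazone (final) for 17 h at 37 C, then viability read by CellTiter-Glo luminescence.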

[15] = qHTS assay for small molecule agonists of the antioxidant response element (ARE) signaling pathway (AID 743202; active = well fitted activation curve with a large enough effect in the signal ratio in the repeat runs, not every such curve was filed as active; inconclusive = weak or mixed curves, or effect the other way; inactive = no such curve, though single readings can be large or run the other way; the % refers to the signal ratio; also: potency is read from the fitted curve at half-maximal effect)
Summary of the method: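 HepG2 ARE-bla reporter line, 2,000 cells/well; 5 h preincubation 37 C/5% CO2; compound (DMSO) 16 h 37 C; B/G FRET substrate 2 h RT; fluorescence intensity.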

[16] = qHTS assay for small molecule agonists of the antioxidant response element (ARE) signaling pathway - cell viability counter screen (AID 743203; calls by dose curve; also: nearly all actives have a fitted effect of over 55% in size)
Summary of the method: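 Measured in the same wells as the beta-lactamase ARE reporter, this read-out is CellTiter-Glo luminescence from HepG2 ARE-bla cells given compounds for 16 hrs.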

[17] = qHTS assay for small molecule activators of the heat shock response signaling pathway - cell viability counter screen (AID 743209); also: nearly all actives have a fitted effect of over 50% in size
Summary of the method: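 Same-well multiplex: after 2.5 h room-temperature incubation with LiveBLAzer B/G substrate and fluorescence reading, CellTiter-Glo reagent was added to HSE-bla HeLa cells that had received compound for 5 h at 37 C; luminescence read after 30 min.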

[18] = qHTS assay for small molecule activators of the heat shock response signaling pathway (AID 743210; active = well fitted activation curve with a large enough effect in the signal ratio in the repeat runs, with a control signal flat, not every such curve was filed as active; inconclusive = weak or mixed curves; the % refers to the signal ratio;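 also: HeLa cells with beta-lactamase reporter driven by heat shock elements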)
Summary of the method: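 Beta-lactamase reporter read-out: FRET substrate fluorescence after 2.5 h at RT, following 5 h compound treatment at 37 C of HeLa cells carrying HSE-driven bla reporter; quantitative HTS format.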

[19] = qHTS assay to identify small molecule antagonists of the thyroid receptor (TR) signaling pathway (AID 743065); also: nearly all actives have a fitted effect of over 55% in size; also: potency is read from the fitted curve at half-maximal effect
Summary of the method: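 GH3.TRE-Luc rat pituitary cells (two TREs driving luciferase) were dosed with compound, then stimulated with 1 nM T3 (final) for 23.5 h at 37 C. ONE-Glo luminescence was the read-out, with CellTiter-Fluor fluorescence as the cytotoxicity counter-screen.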

[20] = molecular target: Peroxisome proliferator-activated receptor gamma (Homo sapiens) (UniProt P37231); assay: qHTS assay to identify small molecule antagonists of the peroxisome proliferator-activated receptor gamma (PPARg) signaling pathway (AID 743191; calls by dose curve; also: nearly all actives have a fitted effect of over 30% in size; also: potency is read from the fitted curve at half-maximal effect)
Summary of the method: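 GeneBLAzer PPARg UAS-bla HEK293H cells, 5 h post-plating, exposed to compounds 17 h at 37C. LiveBLAzer B/G FRET substrate added for 1 h at room temperature; beta-lactamase reporter read by fluorescence intensity.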

Chain of Aryl hydrocarbon receptor (Homo sapiens) (P35869 whole entry, looked up): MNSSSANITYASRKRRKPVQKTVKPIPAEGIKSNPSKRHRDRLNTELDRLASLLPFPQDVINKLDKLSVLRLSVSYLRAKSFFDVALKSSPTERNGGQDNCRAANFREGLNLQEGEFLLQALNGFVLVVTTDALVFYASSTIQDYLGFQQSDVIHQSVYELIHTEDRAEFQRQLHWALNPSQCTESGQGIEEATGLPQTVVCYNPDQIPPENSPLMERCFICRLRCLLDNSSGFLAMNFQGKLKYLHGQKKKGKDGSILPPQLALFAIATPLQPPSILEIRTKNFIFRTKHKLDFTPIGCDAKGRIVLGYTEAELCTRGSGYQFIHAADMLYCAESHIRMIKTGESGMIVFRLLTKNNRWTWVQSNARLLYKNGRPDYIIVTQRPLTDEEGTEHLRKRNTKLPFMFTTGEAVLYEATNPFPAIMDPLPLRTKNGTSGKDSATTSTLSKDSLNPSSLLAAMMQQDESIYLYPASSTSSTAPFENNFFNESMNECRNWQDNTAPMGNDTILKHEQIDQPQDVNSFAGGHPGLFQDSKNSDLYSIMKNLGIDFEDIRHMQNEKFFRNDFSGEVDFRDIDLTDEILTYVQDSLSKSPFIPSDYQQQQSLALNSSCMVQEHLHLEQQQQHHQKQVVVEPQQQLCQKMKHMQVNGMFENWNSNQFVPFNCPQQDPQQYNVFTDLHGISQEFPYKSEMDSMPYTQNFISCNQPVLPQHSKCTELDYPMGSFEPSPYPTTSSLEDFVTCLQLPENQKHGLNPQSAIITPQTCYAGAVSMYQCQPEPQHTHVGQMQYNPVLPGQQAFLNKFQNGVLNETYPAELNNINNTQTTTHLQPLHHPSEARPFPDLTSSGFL
Chain of Estrogen receptor (Homo sapiens) (P03372 whole entry, looked up): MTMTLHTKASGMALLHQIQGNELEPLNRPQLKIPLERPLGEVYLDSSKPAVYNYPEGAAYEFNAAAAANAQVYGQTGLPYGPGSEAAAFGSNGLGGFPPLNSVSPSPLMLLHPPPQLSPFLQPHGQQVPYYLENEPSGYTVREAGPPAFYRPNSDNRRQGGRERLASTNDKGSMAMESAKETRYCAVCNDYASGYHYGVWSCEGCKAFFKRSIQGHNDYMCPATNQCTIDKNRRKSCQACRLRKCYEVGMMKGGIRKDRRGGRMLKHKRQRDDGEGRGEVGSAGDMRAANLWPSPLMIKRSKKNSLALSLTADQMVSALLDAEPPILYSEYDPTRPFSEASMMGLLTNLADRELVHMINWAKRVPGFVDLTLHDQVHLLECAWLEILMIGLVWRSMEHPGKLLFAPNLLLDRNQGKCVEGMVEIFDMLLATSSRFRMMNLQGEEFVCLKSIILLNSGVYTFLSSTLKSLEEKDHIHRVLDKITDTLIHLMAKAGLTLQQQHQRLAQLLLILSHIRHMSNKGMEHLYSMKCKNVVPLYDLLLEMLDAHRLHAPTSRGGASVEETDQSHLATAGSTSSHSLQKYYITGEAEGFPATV
Chain of Aromatase (Homo sapiens) (P11511 whole entry, looked up): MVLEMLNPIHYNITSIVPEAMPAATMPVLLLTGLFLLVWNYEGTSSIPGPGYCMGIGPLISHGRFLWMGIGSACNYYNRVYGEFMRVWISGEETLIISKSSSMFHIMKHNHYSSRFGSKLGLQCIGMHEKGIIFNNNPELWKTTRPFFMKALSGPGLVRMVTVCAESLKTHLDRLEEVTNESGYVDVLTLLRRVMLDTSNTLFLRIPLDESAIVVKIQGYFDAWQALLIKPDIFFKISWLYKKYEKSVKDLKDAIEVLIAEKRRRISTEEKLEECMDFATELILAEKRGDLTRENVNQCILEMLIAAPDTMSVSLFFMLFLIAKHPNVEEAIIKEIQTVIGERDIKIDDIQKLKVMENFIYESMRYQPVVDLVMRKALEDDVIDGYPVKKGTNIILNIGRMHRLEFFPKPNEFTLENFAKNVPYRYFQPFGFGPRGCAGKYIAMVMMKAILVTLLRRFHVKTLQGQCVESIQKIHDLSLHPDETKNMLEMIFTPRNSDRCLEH
Chain of Peroxisome proliferator-activated receptor gamma (Homo sapiens) (P37231 whole entry, looked up): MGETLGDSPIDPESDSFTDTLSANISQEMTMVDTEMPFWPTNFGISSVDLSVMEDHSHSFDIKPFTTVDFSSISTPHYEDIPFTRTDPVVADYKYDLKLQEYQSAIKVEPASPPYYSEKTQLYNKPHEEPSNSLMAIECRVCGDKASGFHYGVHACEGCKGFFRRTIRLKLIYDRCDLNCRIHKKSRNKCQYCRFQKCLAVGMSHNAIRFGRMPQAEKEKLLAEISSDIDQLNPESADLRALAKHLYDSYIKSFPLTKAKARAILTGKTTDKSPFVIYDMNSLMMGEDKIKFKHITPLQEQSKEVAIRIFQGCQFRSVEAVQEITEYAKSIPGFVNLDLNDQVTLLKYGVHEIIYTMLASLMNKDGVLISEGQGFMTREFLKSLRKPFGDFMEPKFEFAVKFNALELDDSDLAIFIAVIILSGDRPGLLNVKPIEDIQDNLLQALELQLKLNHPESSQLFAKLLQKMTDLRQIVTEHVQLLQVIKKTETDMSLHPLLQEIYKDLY

SMILES	Potency [1]	outcome [2]	Potency [3]	Potency [4]	Potency [5]	Potency [6]	Potency [7]	Potency [8]	Potency [9]	Potency [10]	Potency [11]	Potency [12]	Potency [13]	Potency [14]	Potency [15]	Potency [16]	Potency [17]	Potency [18]	Potency [19]	Potency [20]
CCN(Cc1cccc(S(=O)(=O)O)c1)c1ccc(C(=C2C=CC(=[N+](CC)Cc3cccc(S(=O)(=O)[O-])c3)C=C2)c2ccccc2)cc1	inactive	inactive	inactive	inactive	inactive	inactive	inactive	inactive	inactive	inactive	inactive	inactive	inactive	inactive	38.3 µM (active)	inactive	inactive	inactive		
O=C(Nc1ccccc1)Nc1ccccc1	inactive	inactive	inactive	inactive	inactive	19.4 µM (active)		inactive	inactive	inactive	30.8 µM (active)	inactive	inactive	inactive	inactive	inactive	inactive	inactive		
CCOc1cc(N)c(Cl)cc1C(=O)NCC1CN(Cc2ccc(F)cc2)CCO1 (centres undefined)	inactive	inactive	inactive	inactive	inactive	inactive	inactive	inactive	inactive	inactive		inactive		inactive		inactive		inactive		
COCCOC(=O)C1=C(C)NC(C)=C(C(=O)OC/C=C/c2ccccc2)C1c1cccc([N+](=O)[O-])c1 (centres undefined)	13.3 µM (active)		23.9 µM [inconclusive] (active)	inactive	inactive		inactive	inactive						inactive			inactive	inactive	11.9 µM (active)	18.8 µM (active)
COc1ccc(C(=O)c2cccc(O)c2)c(OC)c1	inactive	inactive	inactive	inactive	24.5 µM [activator] (active)	6.84 µM (active)	68.5 µM (active)	inactive	inactive		17.2 µM (active)	inactive	inactive	inactive		inactive	inactive	inactive		
C[Si](NC1CCCCC1)(NC1CCCCC1)NC1CCCCC1	inactive	inactive	inactive	inactive	inactive	inactive	inactive	inactive	inactive	inactive	inactive	inactive	inactive	inactive		inactive	inactive	inactive		inactive
CC1=NN(c2ccc(C(=O)O)cc2)C(=O)C1	inactive			inactive				inactive	inactive	inactive		inactive	inactive	inactive	inactive	inactive	inactive	inactive	inactive	inactive
CCNC(=O)N1CCN(CCCC(c2ccc(F)cc2)c2ccc(F)cc2)CC1	21.1 µM (active)			16.9 µM (active)	inactive			29.8 µM (active)			inactive	13.3 µM (active)		inactive			inactive	inactive	21.1 µM (active)	
Cc1nccn1-c1ccc(Sc2cccc(C3(C(N)=O)CCOCC3)c2)cc1	27.3 µM (active)		0.275 µM [inconclusive] (active)	inactive			1.93 µM (active)	inactive	54.5 µM (active)	inactive	inactive	inactive				inactive	inactive	inactive	4.86 µM (active)	inactive
CNC(=S)NC	inactive	inactive	inactive	inactive	inactive	inactive	inactive	inactive	inactive	inactive	inactive	inactive		inactive		inactive	inactive	inactive		inactive
C=CC(C)(O)CCCC(C)CCCC(C)CCCC(C)C (centres undefined)	inactive		inactive	inactive	inactive	inactive	inactive	inactive	inactive	inactive	inactive	inactive	inactive	inactive	inactive	inactive	inactive	inactive	inactive	
CCCCCCCCCCOS(=O)(=O)O	inactive	inactive	inactive	inactive	inactive	inactive	inactive	inactive	inactive	inactive		inactive		inactive		inactive	inactive	inactive		
C[C@]12CCC(=O)C=C1C=C[C@@H]1[C@@H]2CC[C@@]2(C)[C@H]1CC[C@@]21CCC(=O)O1	inactive	inactive	inactive	inactive	inactive			inactive		inactive	inactive	inactive		inactive	11.9 µM (active)	inactive	inactive	inactive		
CC(=O)Oc1ccc2c(c1)CC[C@@H]1[C@@H]2CC[C@]2(C)[C@@H](O)CC[C@@H]12	26.6 µM (active)			inactive				inactive	inactive	inactive	inactive	inactive	inactive	inactive		inactive	inactive	inactive	26.6 µM (active)	
CCCc1c(OCCCOc2ccc(OCC(=O)O)cc2)ccc(C(C)=O)c1O	inactive	inactive		inactive	inactive	inactive	inactive	inactive		inactive	inactive	inactive	0.275 µM (active)	inactive	inactive	inactive		inactive		
